Source: PubChem BioAssay
Shown are actives, neighbours in structure and some others; about 2.9% of the full set was active somewhere.
EP2 antag: blocks the human prostaglandin E2 receptor EP2. C6 glioma cells expressing human EP2, cAMP TR-FRET; cells stimulated with saturating PGE2. 260,000 tested, 0.52% active. inhibition, % at 25 µM. P43116;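 active means percent inhibition above 40 after rounding to a whole number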;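 further: rat C6 glioma host cells with rolipram phosphodiesterase inhibitor present; the protocol text gives 20 µM as final concentration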
PG9 binder: PG9 antibody binding by small molecule; AID 624416; TR-FRET gp120-PG9 antibody binding; inhibition, % at 6.7 µM; 360,000 tested, 0.43% active; in the data active means inhibition above about 8.5%
SKN-1 block: blocks SKN-1 activity in C. elegans | C. elegans VP596 Pgst-4::GFP/RFP ratio, acrylamide-induced, 24 h | inhibition, % at 21.8 µM | 360,000 tested, 0.49% active;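 active means interference check ratio from 0.5 to 1.5 plus GFP to RFP signal ratio inhibition reaching or exceeding a fixed threshold, cut at about 30% in these data, passing the limit was not always enough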
EP2 mod: modulates human prostaglandin E2 receptor EP2 signaling; P43116; EP2-expressing cells, cAMP HTRF FRET, PGE2 co-stimulation; induction, % at 25 µM; 260,000 tested, 0.83% active;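 active means compounds whose cAMP rise, as percent of the full-agonist control response, exceeds 60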;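 further: rat C6 glioma line stably carrying human EP2 under a CMV promoter; the protocol text gives 20 µM as final concentration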
Rev-erbA mod: modulates human Rev-erb alpha binding to DNA; P20393; Rev-erbα–FITC-DNA binding, fluorescence polarization, 90 min; activity, % at 10 µM; 370,000 tested, 0.79% active; AID 1259318;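 active means activity above about 14%, limit read from the data; passing the limit was not always enough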
Target sequence (P20393 whole entry, looked up): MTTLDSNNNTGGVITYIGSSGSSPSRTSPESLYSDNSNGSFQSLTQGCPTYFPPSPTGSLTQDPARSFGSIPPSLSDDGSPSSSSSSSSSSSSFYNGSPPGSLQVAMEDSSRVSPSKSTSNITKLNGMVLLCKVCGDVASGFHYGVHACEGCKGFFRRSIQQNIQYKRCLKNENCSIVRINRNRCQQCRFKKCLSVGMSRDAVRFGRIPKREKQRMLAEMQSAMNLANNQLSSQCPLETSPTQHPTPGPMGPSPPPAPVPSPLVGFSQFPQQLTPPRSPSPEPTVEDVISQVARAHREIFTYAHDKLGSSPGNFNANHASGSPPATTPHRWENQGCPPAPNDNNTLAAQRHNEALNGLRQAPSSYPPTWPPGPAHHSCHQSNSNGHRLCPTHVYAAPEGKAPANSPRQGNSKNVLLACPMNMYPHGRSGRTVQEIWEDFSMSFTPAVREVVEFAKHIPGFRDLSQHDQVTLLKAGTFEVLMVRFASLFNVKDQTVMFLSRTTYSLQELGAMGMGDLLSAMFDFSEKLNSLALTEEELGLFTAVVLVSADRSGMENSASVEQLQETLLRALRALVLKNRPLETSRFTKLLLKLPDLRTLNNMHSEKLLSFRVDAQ
RAM inhibit: yeast RAM network inhibition; 190,000 tested, 1.8% active; S. cerevisiae dse1pr::URA3 reporter, 5-FOA growth OD615, 2 d; analog-sensitive cbk1-as2 kinase mutant strain; inhibition, % at 50 µM;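 active means inhibition above a set limit, 3 SD over mean compound inhibition, cut at about 8.4% in these data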;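 further: inhibition rescues growth on 5-FOA so higher OD means more RAM inhibition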
Of the large screens only hits and unclear results are named; the others gave an inactive call; ! = not confirmed by another sample.

c1cc(-c2cn[nH]c2C2CCNCC2)ccn1	none (no result: PG9 binder, SKN-1 block, Rev-erbA mod, RAM inhibit)
CCCOc1ccccc1C1NC(=O)NC(C)=C1C(=O)OCc1ccccc1 (configuration not stated)	EP2 mod 64
Cc1ncsc1C(=O)N1CCC2(CC1)NC(=O)c1cccnc1N2C	none (no result: PG9 binder, SKN-1 block, Rev-erbA mod, RAM inhibit)
Cc1nc2cc(Cl)c(NC(=O)C3CCCCC3)cc2c(=O)n1Cc1ccccc1	EP2 mod 106 (no result: PG9 binder, SKN-1 block, Rev-erbA mod, RAM inhibit)
Cc1ccc(OCc2nnc(SCc3ccc(C#N)cc3)n2-c2ccc(C)cc2)cc1	RAM inhibit 8.5
CC1CCc2c(sc3ncnc(NCC(=O)O)c23)C1 (configuration not stated)	none (no result: PG9 binder, SKN-1 block, Rev-erbA mod, RAM inhibit)
CCCNC(=O)COC(=O)C1CCN(S(=O)(=O)c2ccc3c(c2)OCCO3)CC1	SKN-1 block 45 (no result: EP2 antag, EP2 mod, RAM inhibit)
O=C1CCC(C(=O)NCC2CCC(C(=O)NCCN3CCc4ccccc43)CC2)N1 (configuration not stated)	none (no result: PG9 binder, SKN-1 block, Rev-erbA mod, RAM inhibit)
C=CCOc1nc(-c2ccccc2Cl)nc2ccccc12	EP2 mod 63 (no result: RAM inhibit)
COc1ccc(C)cc1S(=O)(=O)N(CC(=O)N1CCOCC1)Cc1ccccc1	none
COc1ccc(CCNc2oc(-c3ccc(OC)c(OC)c3)nc2C#N)cc1	RAM inhibit 11
Cc1ccccc1-c1nc(P(=O)(c2ccccc2)c2ccccc2)c(N2CCOCC2)o1	EP2 mod 67.2 (no result: RAM inhibit)
CCc1nc2sc3c(c2c2nnc(SCC(=O)N4CCc5ccccc54)n12)CCCC3	none (no result: PG9 binder, SKN-1 block, Rev-erbA mod, RAM inhibit)
CCC(CN1CCN(C)CC1)NC(=O)Cc1csc(-c2cccc(F)c2)n1 (configuration not stated)	none (no result: PG9 binder, SKN-1 block, Rev-erbA mod, RAM inhibit)
COC(=O)c1c(C)[nH]c(O)c1C=Nc1ccc(C#N)cc1	SKN-1 block 46
CC(C)(C)C(=O)c1cn(CC(=O)NCc2ccccc2)c2ccccc12	none (no result: PG9 binder, SKN-1 block, Rev-erbA mod, RAM inhibit)
CCCCCc1ccc(-c2ccc(/C=C/C(=O)O)cc2)nc1	EP2 mod 62
N#CCc1nc(-c2ccc3ccccc3c2)cs1	none (no result: PG9 binder, SKN-1 block, Rev-erbA mod, RAM inhibit)
COc1cc2cc(CN(Cc3nnnn3Cc3ccco3)C3CCCC3)c(=O)[nH]c2cc1OC	none (no result: PG9 binder, SKN-1 block, Rev-erbA mod, RAM inhibit)
O=C(CN1CCN(S(=O)(=O)c2ccccc2F)CC1)Nc1ccccc1C(=O)c1ccccc1	RAM inhibit 11
CCC1C(=NO)C(CC)C(c2ccccc2)NC1c1ccccc1 (configuration not stated)	EP2 mod 63
Cc1nnc(SC/C=C/c2ccccc2)n(N)c1=O	none
C[C@@H](O)CC#Cc1ccc2oc(=O)c(-n3cc(-c4ccsc4)nn3)cc2c1	none (no result: EP2 antag, EP2 mod, RAM inhibit)
Cc1cccc2cc(C(c3nnnn3C(C)(C)C)N3CCCc4ccccc43)c(=O)[nH]c12 (configuration not stated)	none (no result: PG9 binder, SKN-1 block, Rev-erbA mod, RAM inhibit)
CCOC(=O)Cn1nnnc1C(CC)N(Cc1cccs1)Cc1cc2ccc(OC)cc2[nH]c1=O (configuration not stated)	RAM inhibit 9.6
O=C(O)[C@H](Cc1ccccc1)NC(=O)C(c1ccccc1)(c1ccccc1)c1ccccc1	none
CC1=C(C#N)c2nc(N)c(C#N)c(C)c2/C1=C\c1ccc(-c2ccccc2C(=O)O)o1	SKN-1 block 43.4
Fc1ccc(-c2nnc(-c3ccc(F)cc3)o2)cc1	SKN-1 block 39 (no result: EP2 antag, EP2 mod, RAM inhibit)
COc1ccc(-c2csc(N)n2)cc1	none
C=CCn1c(SCC(=O)Nc2cc(C)on2)nc2sc3c(c2c1=O)CCCC3	none (no result: EP2 antag)
Clc1ncc(CSc2ccccc2)s1	SKN-1 block 39
CC(=O)Nc1sc(/C(C#N)=C\c2cccc(Cl)c2)nc1-c1ccc(C)cc1	SKN-1 block 35
CC(c1ccccc1)C1CC(=O)N(c2ccc(C(=O)O)cc2)C1=O (configuration not stated)	none
COc1ccccc1NC(=O)Nc1nn(C)c2cccc(OC)c12	EP2 mod 75 (no result: RAM inhibit)
Clc1ccc2c(c1)N(CCCN1CCCC13CCCCC3)c1ccccc1S2	EP2 antag 53 (no result: PG9 binder, SKN-1 block, Rev-erbA mod, RAM inhibit)
CN1CCN(/N=C/c2ccc(-c3ccccc3)cc2)CC1	SKN-1 block 79
Nc1ccccc1SCC(=O)N1c2ccccc2Sc2ccc(C(F)(F)F)cc21	EP2 mod 88 (no result: PG9 binder, SKN-1 block, Rev-erbA mod, RAM inhibit)
COc1ccc(C(C)=O)cc1CN1C(=O)C(C)ON=C1c1cccc(C(F)(F)F)c1 (configuration not stated)	SKN-1 block 35.1 (no result: EP2 antag, EP2 mod, RAM inhibit)
CSc1nnc(Cn2c(=O)sc3ccccc32)n1CCc1ccccc1	RAM inhibit 8.9
COc1ccc2[nH]c(=O)c(CN(Cc3cccs3)Cc3nnnn3C(C)(C)C)cc2c1	none
COc1cc2c(cc1NC(=O)C(C)OC(=O)c1ccc(S(=O)(=O)Nc3ccccc3Cl)cc1)oc1ccccc12 (configuration not stated)	RAM inhibit 11.0
CN1CCN(CC(=O)Nc2ccccc2Sc2ccccc2)CC1	none
CCOc1ccc(C(=O)Nc2c3c(nn2-c2ccc(C)cc2)CS(=O)C3)cc1OCC (configuration not stated)	RAM inhibit 9.6
CCOC(=O)c1cc2occc2n1Cc1c(F)cccc1Cl	none
CS(=O)(=O)c1ccccc1C(=O)Nc1nc2ccccc2[nH]1	EP2 antag 108 (no result: RAM inhibit)
COCCCNC(=O)C1CCN(S(=O)(=O)c2ccc(OC)c(Cl)c2)CC1	none (no result: PG9 binder, SKN-1 block, Rev-erbA mod, RAM inhibit)
O=C(COc1ncnc2ccccc12)NC(c1ccccc1)c1cccnc1 (configuration not stated)	none (no result: PG9 binder, SKN-1 block, Rev-erbA mod, RAM inhibit)
Cc1ccc2cc(CN(Cc3ccco3)Cc3nnnn3C3CCCCC3)c(=O)[nH]c2c1C	EP2 mod 70 (no result: PG9 binder, SKN-1 block, Rev-erbA mod, RAM inhibit)
C=CCOn1c(C)c(C(C)=O)c2c3nonc3ccc21	none
COc1cccc(NC(=O)C2CCN(S(=O)(=O)c3ccc(OC)c(OC)c3)CC2)c1	none (no result: PG9 binder, SKN-1 block, Rev-erbA mod, RAM inhibit)
CCOc1ccc(NC(=S)N(Cc2cc3cc(CC)ccc3[nH]c2=O)C2CCCC2)cc1	none (no result: PG9 binder, SKN-1 block, Rev-erbA mod, RAM inhibit)
CCCc1ccc(-c2ccc(/C=C/C(=O)O)cc2)nc1	none
CN(C)S(=O)(=O)c1ccc(N2CCCC2)c(C(=O)Nc2nc(-c3cc(F)ccc3F)cs2)c1	RAM inhibit 9.2
O=C(OCc1cccc(F)c1)c1ccc2c(c1)-c1ccccc1C2=O	none
Cc1cc(N(C)C)ccc1N=Nc1ccc(N)cc1	SKN-1 block 97 (no result: EP2 antag, EP2 mod, RAM inhibit)
CCOC(=O)Cn1c2ccccc2c2nc3ccccc3nc21	none
Cc1ccc2[nH]c(=O)c(CN(CCc3ccccc3)C(c3nnnn3C3CCCC3)C(C)C)cc2c1 (configuration not stated)	none (no result: PG9 binder, SKN-1 block, Rev-erbA mod, RAM inhibit)
COc1cccc(-c2nc3n(n2)C(c2ccc4c(c2)OCO4)C(C(N)=O)=C(C)N3)c1 (configuration not stated)	RAM inhibit 10
CNC(=O)c1c(NC(=O)c2ccc(N3C(=O)CCC3=O)cc2)sc2c1CCCC2	none
Cn1c(CCNC(=O)c2ccc(Cl)c(Cl)c2)nnc1SCc1ccc(Cl)c(Cl)c1	RAM inhibit 8.8
COc1ccccc1C(=O)NCCNc1nc2cc(C)cc(C)c2cc1C#N	none (no result: EP2 antag, EP2 mod, RAM inhibit)
CCCCOc1ccc(C(=O)N/C(=C\c2cccc([N+](=O)[O-])c2)C(=O)OCCC)cc1	none (no result: EP2 antag)
Cc1noc(C)c1S(=O)(=O)N1CCCC(C(=O)NCCc2ccc(Cl)cc2)C1 (configuration not stated)	SKN-1 block 46.6
COc1ccccc1NC(=O)c1cc2c(CO)cnc(C)c2oc1=Nc1ccccc1	none (no result: EP2 antag, EP2 mod, RAM inhibit)
CN1CCN(CCCN2c3ccccc3Sc3ccc(C(F)(F)F)cc32)CC1	EP2 antag 41!
CC1CCN(CC(=O)N2c3ccccc3Sc3cc4ccccc4cc32)CC1	EP2 antag 46 (no result: PG9 binder, SKN-1 block, Rev-erbA mod, RAM inhibit)
